Assay [1] in a line: ATG_NF_kB_CIS: Attagene CIS-FACTORIAL HepG2 Assay for human Nuclear Factor Kappa B (NF-kB) (AID 2282991; active = hit-call score of the fitted dose curve at least 0.9, where 1 is the maximum; inactive = score below 0.9). The note with it: HepG2 Attagene cis-factorial NF-kB reporter mRNA; actives raise or lower the signal. The gist of the method:
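HepG2 cells transiently transfected with multiplexed cis-element reporter units measuring endogenous transcription factor activity; reporter mRNA read 24 h after dosing by RT-PCR, fluorescent labelling, HpaI digestion and capillary electrophoresis. Bidirectional fit against DMSO baseline.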

Assay [2] can be described thus: ATG_Oct_MLP_CIS: Attagene CIS-FACTORIAL HepG2 Assay for human Octamer-Binding Transcription Factor (Oct) (AID 2282993; active = hit-call score of the fitted dose curve at least 0.9, where 1 is the maximum; inactive = score below 0.9). Conditions: HepG2 Attagene cis-factorial Oct reporter, mRNA; actives raise or lower the signal. The gist of the method: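 Cells of the HepG2 line express promoter-controlled reporter sequences whose mRNA levels, after 24 h treatment, are measured by RT-PCR and capillary electrophoresis. Increases and decreases are scored relative to DMSO.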

Assay [3] addresses Cellular tumor antigen p53 (Homo sapiens) (UniProt P04637). In words: ATG_p53_CIS: Attagene CIS-FACTORIAL HepG2 Assay for human p53 Transcription Factor (AID 2282994; active = hit-call score of the fitted dose curve at least 0.9, where 1 is the maximum; inactive = score below 0.9). Conditions: HepG2 p53 cis-element reporter, Attagene mRNA; actives raise or lower the signal. Summed up:
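Using HepG2 hepatoma cells carrying cis-acting multiplexed reporters, mRNA induction is detected after a 24 h exposure. Gain- and loss-of-signal responses are fitted relative to DMSO-treated cells.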

For assay [4], the target named is human Peroxisome Proliferator-activated Receptor delta (PPARd), PPARD (gene 5467) (UniProt Q03181). In words: ATG_PPARd_TRANS: Attagene TRANS-FACTORIAL HepG2 Assay for human Peroxisome Proliferator-activated Receptor delta (PPARd) (AID 2283002). The gist of the method: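 Transient HepG2 transfection (multiple GAL4-UAS RTUs, chimeric receptor-Gal4); 24 h dosing; total RNA → oligo(dT) RT → PCR → 6-FAM primer extension → HpaI cut → CE. Positive direction vs DMSO.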
Sequence of human Peroxisome Proliferator-activated Receptor delta (PPARd), PPARD (gene 5467) (Q03181 whole entry, looked up, the tested form may be a part): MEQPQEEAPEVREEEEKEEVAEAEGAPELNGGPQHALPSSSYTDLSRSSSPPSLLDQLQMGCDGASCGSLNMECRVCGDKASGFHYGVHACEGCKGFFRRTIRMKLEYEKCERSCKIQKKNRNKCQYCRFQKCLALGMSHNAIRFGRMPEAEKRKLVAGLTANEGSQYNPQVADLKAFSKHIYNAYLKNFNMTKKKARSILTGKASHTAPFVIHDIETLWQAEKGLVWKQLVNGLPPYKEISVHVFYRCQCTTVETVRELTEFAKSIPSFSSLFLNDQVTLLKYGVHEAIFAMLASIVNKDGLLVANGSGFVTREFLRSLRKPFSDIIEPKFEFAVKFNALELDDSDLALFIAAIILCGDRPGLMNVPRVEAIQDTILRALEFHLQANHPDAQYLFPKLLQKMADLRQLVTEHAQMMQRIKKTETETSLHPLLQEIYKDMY

The target of assay [5] is human Retinoic Acid Receptor beta (RARb), RARB (gene 5915) (UniProt P10826). Description: ATG_RARb_TRANS: Attagene TRANS-FACTORIAL HepG2 Assay for human Retinoic Acid Receptor beta (AID 2283004). Summed up:
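HepG2 cells were transiently transfected with GAL4-UAS reporter units that report activity of exogenous chimeric NR-Gal4 proteins, then exposed to compound for 24 h. Reporter mRNA was quantified by RT-PCR with capillary electrophoresis fluorescence, as gain of signal over DMSO.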

The target in assay [6] is Retinoic acid receptor alpha (Homo sapiens) (UniProt P10276). Description: ATG_RARa_TRANS: Attagene TRANS-FACTORIAL HepG2 Assay for human Retinoic Acid Receptor alpha (RARa) (AID 2283005).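 For AC50: potency for increased reporter signal meaning RARa activation over DMSO.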 The gist of the method:
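Reporter transcripts, measured by RT-PCR with fluorescent labeling and capillary electrophoresis after 24 h dosing, reflect activity of an exogenous human RARa–GAL4 fusion in transiently transfected HepG2. Fitted for increase relative to DMSO.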

The target of assay [7] is Peroxisome proliferator-activated receptor gamma (Homo sapiens) (UniProt P37231). In words: ATG_PPARg_TRANS: Attagene TRANS-FACTORIAL HepG2 Assay for human Peroxisome Proliferator-activated Receptor-gamma (PPARg) (AID 2283007). Summed up:
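HepG2 cells transiently transfected with multiplexed GAL4-UAS reporter units and exogenous chimeric NR-Gal4 proteins; reporter mRNA quantified after 24 h compound exposure by RT-PCR, fluorescent labelling, HpaI digestion and capillary electrophoresis; gain-of-signal fitted versus DMSO baseline.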

Assay [8] deals with Nuclear receptor subfamily 1 group I member 2 (Homo sapiens) (UniProt O75469). In words: ATG_PXR_TRANS: Attagene TRANS-FACTORIAL HepG2 Assay for human Pregnane X Receptor (PXR) (AID 2283008). Summed up: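 Fluorescence intensity of FAM-labelled, HpaI-digested reporter amplicons, separated by capillary electrophoresis, quantifies induction. HepG2 cells with PXR-Gal4 trans-reporter system were exposed 24 h; DMSO defines baseline.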
Sequence of Nuclear receptor subfamily 1 group I member 2 (Homo sapiens) (O75469 whole entry, looked up, the tested form may be a part): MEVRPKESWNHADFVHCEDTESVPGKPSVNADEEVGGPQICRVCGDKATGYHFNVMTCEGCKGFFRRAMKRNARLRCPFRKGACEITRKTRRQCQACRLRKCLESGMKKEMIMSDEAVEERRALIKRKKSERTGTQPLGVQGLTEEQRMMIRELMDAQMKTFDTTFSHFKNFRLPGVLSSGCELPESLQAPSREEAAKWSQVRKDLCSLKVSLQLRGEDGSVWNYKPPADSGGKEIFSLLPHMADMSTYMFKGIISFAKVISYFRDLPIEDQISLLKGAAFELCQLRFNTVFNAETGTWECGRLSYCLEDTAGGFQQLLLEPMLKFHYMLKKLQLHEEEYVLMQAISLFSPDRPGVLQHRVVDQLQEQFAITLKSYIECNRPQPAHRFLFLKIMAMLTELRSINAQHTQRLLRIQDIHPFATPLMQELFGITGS

For assay [9], the target named is human Retinoic Acid Receptor gamma (RARg), RARG (gene 5916) (UniProt P13631). In words: ATG_RARg_TRANS: Attagene TRANS-FACTORIAL HepG2 Assay for human Retinoic Acid Receptor gamma (RARg) (AID 2283009). Summed up:
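Transient transfection of HepG2 with multi-reporter constructs, then 24 h chemical treatment. Total RNA isolated, reverse-transcribed, PCR-amplified, fluorescently labelled and resolved by capillary electrophoresis; activity scored as mRNA induction versus DMSO.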

Assay [10] deals with Retinoic acid receptor RXR-alpha (Homo sapiens) (UniProt P19793). In words: ATG_RXRa_TRANS: Attagene TRANS-FACTORIAL HepG2 Assay for human Retinoid X Receptor alpha (RXRa) (AID 2283012). Summed up:
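Transient transfection of human HepG2 with multiple GAL4-UAS reporter constructs; 24 h compound exposure; total RNA isolated, reverse-transcribed, PCR-amplified, 6-FAM labelled, HpaI-cut, resolved by capillary electrophoresis. Positive-direction fit versus DMSO.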

A short description of assay [11]: ATG_NRF2_ARE_CIS: Attagene CIS-FACTORIAL HepG2 Assay for human Nuclear Factor Erythroid 2 Related Factor 2 (NFR2) response to Antioxidant Response Elements (ARE) (AID 2282992; active = hit-call score of the fitted dose curve at least 0.9, where 1 is the maximum; inactive = score below 0.9). The note with it: HepG2 Attagene ARE/NRF2 reporter, transcription factor activity; actives raise or lower the signal. The gist of the method: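 Cis-factorial assay: transfected HepG2 reporter library, 24 h dosing, mRNA readout via RT-PCR/CE; DMSO-referenced bidirectional analysis.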

A short description of assay [12]: BSK_3C_TissueFactor: BioMAP Diversity Plus: 3C Assay for Tissue Factor Biomarker Activity (AID 2282997; active = hit-call score of the fitted dose curve at least 0.9, where 1 is the maximum; inactive = score below 0.9). Conditions: BioMAP 3C HUVEC, tissue factor biomarker readout; actives raise or lower the signal. The gist of the method: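 HUVEC were treated 24 h, then surface tissue factor measured by ELISA and fitted bidirectionally against DMSO. Parallel SRB total-protein staining assessed overt cytotoxicity at the same time point.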

Assay [13] in a line: BSK_3C_uPAR: BioMAP Diversity Plus: 3C Assay for Urokinase-type plasminogen activator receptor (uPAR) Biomarker Activity (AID 2282998; active = hit-call score of the fitted dose curve at least 0.9, where 1 is the maximum; inactive = score below 0.9). The note with it: BioMAP 3C HUVEC, uPAR biomarker ELISA; actives raise or lower the signal. Summed up:
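Endothelial primary cells of human umbilical vein origin received test chemical; 24 h later uPAR was assayed by ELISA. Fitting was bidirectional, DMSO as negative control.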

Assay [14] is described as follows: BSK_3C_VCAM1: BioMAP Diversity Plus: 3C Assay for Vascular cell adhesion molecule 1 (VCAM1) Biomarker Activity (AID 2282999; active = hit-call score of the fitted dose curve at least 0.9, where 1 is the maximum; inactive = score below 0.9). Conditions: BioMAP 3C HUVEC, VCAM1 ELISA, cytokine-stimulated; actives raise or lower the signal. The gist of the method:
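Endothelial cells from human umbilical vein are treated with test chemical. At 24 h, VCAM-1 is measured by ELISA, and responses in either direction are fitted relative to DMSO.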

A short description of assay [15]: BSK_4H_Eotaxin3: BioMAP Diversity Plus: 4H Assay for Eotaxin 3 Biomarker Activity (AID 2283000; active = hit-call score of the fitted dose curve at least 0.9, where 1 is the maximum; inactive = score below 0.9). The note with it: primary human endothelial cells (HUVEC); actives raise or lower the signal. Summed up:
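Eotaxin-3 (CCL26) levels were measured by ELISA in HUVEC primary cultures 24 h post-dosing. Gain or loss of signal was fitted in both directions, with DMSO serving as baseline and negative control.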

Assay [16] addresses human Peroxisome Proliferator-activated Receptor alpha (PPARa), PPARA (gene 5465) (UniProt Q07869). Description: ATG_PPARa_TRANS: Attagene TRANS-FACTORIAL HepG2 Assay for human Peroxisome Proliferator-activated Receptor alpha (PPARa) (AID 2283001). The gist of the method:
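Read-out is fluorescence of reporter cDNA fragments resolved by capillary electrophoresis after RT-PCR. Human HepG2 liver cells carried transfected PPARa-Gal4 chimera and GAL4-UAS reporter units, treated 24 h; activity scored as increase over DMSO.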

Read-out in assay [17]: Intercellular Adhesion Molecule 1 (ICAM1), ICAM1 (gene 3383)
In words: BSK_3C_ICAM1: BioMAP Diversity Plus: 3C Assay for Intercellular Adhesion Molecule 1 (ICAM1) Biomarker Activity (AID 2283003; active = hit-call score of the fitted dose curve at least 0.9, where 1 is the maximum; inactive = score below 0.9). The note with it: primary human endothelial cells (HUVEC); actives raise or lower the signal. Summed up:
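ICAM-1 levels measured by ELISA after HUVEC cultures in the 3C system had been dosed for 24 h. Gain or loss of signal relative to DMSO was fitted in both directions.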

Assay [18] in a line: BSK_3C_Proliferation: Cell Proliferation Assessment in the BioMAP Diversity Plus: 3C Assay (AID 2283006; active = hit-call score of the fitted dose curve at least 0.9, where 1 is the maximum; inactive = score below 0.9;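 note: potency may reflect either rise or fall in cell number versus DMSO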). Conditions: primary human endothelial cells (HUVEC). Summed up:
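Read-out is total protein by SRB absorbance at 560 nm, taken as a proxy for relative cell number. Primary human umbilical vein endothelium cultured below confluence was dosed for 48 h, TCA-fixed and SRB-stained; curves were fitted bidirectionally versus DMSO.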

In assay [19] the target is human RAR-related Orphan Receptor beta (RORb), RORB (gene 6096) (UniProt Q92753). In words: ATG_RORb_TRANS: Attagene TRANS-FACTORIAL HepG2 Assay for human RAR-related Orphan Receptor beta (RORb) (AID 2283010). The gist of the method:
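Readout is reporter-gene mRNA induction, detected as fluorescence after RT-PCR and capillary electrophoresis, fitted for gain of signal against DMSO controls. Transiently transfected HepG2 liver cells carrying GAL4-UAS reporter constructs were treated for 24 hours.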

In assay [20] the target is human RAR-related Orphan Receptor gamma (RORg), RORC (gene 6097) (UniProt P51449). In words: ATG_RORg_TRANS: Attagene TRANS-FACTORIAL HepG2 Assay for human RAR-related Orphan Receptor gamma (RORg) (AID 2283011). Summed up: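 HepG2 cells transiently transfected with GAL4-UAS reporter units and chimeric RORg-Gal4 construct; after 24 h chemical exposure, reporter mRNA measured by RT-PCR with fluorescent capillary electrophoresis, gain of signal fitted against DMSO.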
Sequence of human RAR-related Orphan Receptor gamma (RORg), RORC (gene 6097) (P51449 whole entry, looked up, the tested form may be a part): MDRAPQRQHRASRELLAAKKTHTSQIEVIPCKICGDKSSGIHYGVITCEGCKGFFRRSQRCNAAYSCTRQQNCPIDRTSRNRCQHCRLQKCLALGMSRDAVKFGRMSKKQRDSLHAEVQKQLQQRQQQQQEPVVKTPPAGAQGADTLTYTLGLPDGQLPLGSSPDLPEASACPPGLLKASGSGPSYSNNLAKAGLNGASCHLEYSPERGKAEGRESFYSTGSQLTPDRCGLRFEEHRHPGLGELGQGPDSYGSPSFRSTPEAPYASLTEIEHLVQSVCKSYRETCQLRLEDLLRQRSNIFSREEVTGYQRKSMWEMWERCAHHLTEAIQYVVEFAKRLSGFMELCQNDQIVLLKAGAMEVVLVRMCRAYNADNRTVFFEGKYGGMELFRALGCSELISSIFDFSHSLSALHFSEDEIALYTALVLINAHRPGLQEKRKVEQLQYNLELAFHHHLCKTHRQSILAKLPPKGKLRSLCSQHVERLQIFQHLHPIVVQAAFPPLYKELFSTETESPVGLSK

The structures appear in SMILES notation. Inconclusive results are not listed. Activity calls are given as the source filed them. Rule for the calls, unless noted: active = hit-call score of the fitted dose curve at least 0.9, where 1 is the maximum; inconclusive = response in the unintended direction; inactive = score below 0.9.

Sequence of Retinoic acid receptor RXR-alpha (Homo sapiens) (P19793 whole entry, looked up, the tested form may be a part): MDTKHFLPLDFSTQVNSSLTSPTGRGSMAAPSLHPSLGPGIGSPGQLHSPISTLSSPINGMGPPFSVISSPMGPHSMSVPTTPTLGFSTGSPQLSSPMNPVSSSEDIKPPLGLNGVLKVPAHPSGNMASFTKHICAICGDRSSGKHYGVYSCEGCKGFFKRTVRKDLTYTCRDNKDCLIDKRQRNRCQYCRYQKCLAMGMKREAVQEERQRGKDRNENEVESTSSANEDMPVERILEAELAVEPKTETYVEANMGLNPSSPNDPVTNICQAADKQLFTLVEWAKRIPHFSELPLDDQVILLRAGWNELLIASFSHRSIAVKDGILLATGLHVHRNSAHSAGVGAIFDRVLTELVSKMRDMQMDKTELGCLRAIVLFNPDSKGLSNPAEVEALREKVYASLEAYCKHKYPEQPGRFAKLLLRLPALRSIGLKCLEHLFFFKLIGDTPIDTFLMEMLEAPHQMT
Sequence of human Retinoic Acid Receptor beta (RARb), RARB (gene 5915) (P10826 whole entry, looked up, the tested form may be a part): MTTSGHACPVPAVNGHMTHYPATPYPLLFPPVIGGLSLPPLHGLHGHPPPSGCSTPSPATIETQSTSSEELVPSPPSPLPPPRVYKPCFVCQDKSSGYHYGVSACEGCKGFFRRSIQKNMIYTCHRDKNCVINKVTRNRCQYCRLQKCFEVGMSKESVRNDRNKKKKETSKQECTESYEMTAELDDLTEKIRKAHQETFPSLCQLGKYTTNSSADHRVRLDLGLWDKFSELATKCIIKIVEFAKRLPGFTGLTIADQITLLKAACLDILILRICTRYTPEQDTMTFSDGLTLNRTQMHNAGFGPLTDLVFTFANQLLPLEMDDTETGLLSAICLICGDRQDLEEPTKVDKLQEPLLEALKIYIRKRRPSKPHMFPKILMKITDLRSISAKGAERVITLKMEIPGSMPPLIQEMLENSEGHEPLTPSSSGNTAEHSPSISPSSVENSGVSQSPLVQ
Sequence of Peroxisome proliferator-activated receptor gamma (Homo sapiens) (P37231 whole entry, looked up, the tested form may be a part): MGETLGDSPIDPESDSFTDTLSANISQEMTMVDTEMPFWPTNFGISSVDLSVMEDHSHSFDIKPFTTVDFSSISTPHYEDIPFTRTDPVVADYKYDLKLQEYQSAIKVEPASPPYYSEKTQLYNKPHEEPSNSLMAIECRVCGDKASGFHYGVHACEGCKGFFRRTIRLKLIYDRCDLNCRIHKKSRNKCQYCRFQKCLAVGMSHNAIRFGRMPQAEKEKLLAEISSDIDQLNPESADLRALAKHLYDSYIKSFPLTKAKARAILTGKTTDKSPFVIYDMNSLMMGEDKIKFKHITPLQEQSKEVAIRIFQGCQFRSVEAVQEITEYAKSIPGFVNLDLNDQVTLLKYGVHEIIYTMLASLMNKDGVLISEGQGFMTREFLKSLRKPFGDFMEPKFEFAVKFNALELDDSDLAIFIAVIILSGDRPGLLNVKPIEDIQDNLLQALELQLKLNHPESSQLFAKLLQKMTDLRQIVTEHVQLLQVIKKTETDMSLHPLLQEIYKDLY
Sequence of Cellular tumor antigen p53 (Homo sapiens) (P04637 whole entry, looked up): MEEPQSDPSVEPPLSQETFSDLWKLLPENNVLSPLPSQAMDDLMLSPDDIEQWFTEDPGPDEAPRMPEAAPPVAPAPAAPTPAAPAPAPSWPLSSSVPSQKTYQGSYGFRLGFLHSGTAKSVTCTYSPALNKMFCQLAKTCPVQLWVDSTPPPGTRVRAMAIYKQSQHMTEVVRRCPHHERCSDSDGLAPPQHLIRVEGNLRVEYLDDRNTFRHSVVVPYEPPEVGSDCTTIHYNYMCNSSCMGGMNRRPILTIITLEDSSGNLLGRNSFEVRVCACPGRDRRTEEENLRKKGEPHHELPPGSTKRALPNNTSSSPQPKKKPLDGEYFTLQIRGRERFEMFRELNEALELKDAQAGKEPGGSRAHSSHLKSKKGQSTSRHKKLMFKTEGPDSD
Sequence of Retinoic acid receptor alpha (Homo sapiens) (P10276 whole entry, looked up, the tested form may be a part): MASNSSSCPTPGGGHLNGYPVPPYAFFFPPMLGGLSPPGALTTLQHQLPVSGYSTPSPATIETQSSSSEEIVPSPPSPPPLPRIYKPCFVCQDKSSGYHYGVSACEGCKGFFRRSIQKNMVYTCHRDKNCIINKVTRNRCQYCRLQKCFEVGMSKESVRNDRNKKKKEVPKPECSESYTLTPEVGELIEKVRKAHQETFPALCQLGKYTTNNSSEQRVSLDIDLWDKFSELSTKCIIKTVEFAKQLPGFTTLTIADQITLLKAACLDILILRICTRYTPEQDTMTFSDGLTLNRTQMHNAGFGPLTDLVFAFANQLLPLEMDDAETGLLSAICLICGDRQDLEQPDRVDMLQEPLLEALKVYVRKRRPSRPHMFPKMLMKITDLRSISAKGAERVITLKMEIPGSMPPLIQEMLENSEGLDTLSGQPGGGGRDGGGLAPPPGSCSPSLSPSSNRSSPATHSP
Sequence of human Peroxisome Proliferator-activated Receptor alpha (PPARa), PPARA (gene 5465) (Q07869 whole entry, looked up, the tested form may be a part): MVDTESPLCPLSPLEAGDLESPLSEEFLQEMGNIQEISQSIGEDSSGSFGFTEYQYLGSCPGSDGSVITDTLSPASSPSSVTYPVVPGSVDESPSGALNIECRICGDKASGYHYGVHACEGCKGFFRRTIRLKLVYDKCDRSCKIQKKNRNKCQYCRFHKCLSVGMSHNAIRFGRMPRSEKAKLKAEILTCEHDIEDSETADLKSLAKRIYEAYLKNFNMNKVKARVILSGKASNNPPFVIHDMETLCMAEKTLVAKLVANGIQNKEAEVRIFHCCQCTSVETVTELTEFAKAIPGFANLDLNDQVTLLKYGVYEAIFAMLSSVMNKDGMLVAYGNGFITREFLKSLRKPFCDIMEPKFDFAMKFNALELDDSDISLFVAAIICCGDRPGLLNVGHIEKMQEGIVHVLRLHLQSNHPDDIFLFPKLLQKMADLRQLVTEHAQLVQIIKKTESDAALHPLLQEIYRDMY
Sequence of human Retinoic Acid Receptor gamma (RARg), RARG (gene 5916) (P13631 whole entry, looked up): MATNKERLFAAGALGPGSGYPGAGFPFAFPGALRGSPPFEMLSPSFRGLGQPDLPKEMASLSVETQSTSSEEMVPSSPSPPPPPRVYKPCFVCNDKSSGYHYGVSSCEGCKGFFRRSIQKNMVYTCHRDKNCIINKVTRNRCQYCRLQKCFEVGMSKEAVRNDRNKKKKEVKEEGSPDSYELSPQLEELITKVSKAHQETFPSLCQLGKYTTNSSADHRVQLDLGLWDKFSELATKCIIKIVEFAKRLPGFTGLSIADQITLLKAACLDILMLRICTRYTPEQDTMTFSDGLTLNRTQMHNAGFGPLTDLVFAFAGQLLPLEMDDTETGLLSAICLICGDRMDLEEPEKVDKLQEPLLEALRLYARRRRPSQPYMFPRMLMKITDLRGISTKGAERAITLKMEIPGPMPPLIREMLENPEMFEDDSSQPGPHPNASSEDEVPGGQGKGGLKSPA

As to `CC(C)(c1ccc(O)c(-c2ccccc2)c1)c1ccc(O)c(-c2ccccc2)c1`, the call in [1], in [2], in assay [3], in assay [4], in assay [5] and in assay [6] was inactive. In addition, the call in assay [9] and in assay [10] was inactive. The AC50 in assay [7] was 1.61 µM (active); in assay [8], 1.45 µM (active).

On to `CCCCCCCCCCCCBr`, for which the result in assay [1], in assay [2] and in assay [3] was inactive. Moreover, in [7], the AC50 was 43.3 µM (active).

As for `CC(C)(C)c1cc([N+](=O)[O-])cc(C(C)(C)C)c1O`, the half-maximal activity concentration (AC50) in assay [11] is 2.48 µM (active); in [2] it was 19.8 µM (active); in assay [12], 3.94 µM (active); in assay [13], 0.467 µM (active); in assay [14], 9.12 µM (active); in assay [15] it was 0.016 µM (active). The AC50 in assay [6] is 2.37 µM (active); in assay [18], 0.704 µM (active); in [7], 5.15 µM (active); in [8], 6.49 µM (active); in assay [10], 26.7 µM (active). For the same compound, the outcome in assay [3], in assay [16], in assay [4], in assay [17], in assay [5] and in assay [9] was inactive.

`C1CN2CCN1CC2`: the result in [1], in assay [2], in assay [5], in assay [7], in assay [8] and in assay [19] was inactive. Besides, the outcome in assay [20] and in assay [10] was inactive.

In the case of `O=C(Cl)OCCOCCOC(=O)Cl`, the outcome in assay [11], in assay [2], in assay [3], in assay [16], in [5] and in assay [7] was inactive. Besides, the outcome in assay [8] and in assay [19] was inactive.

Regarding `CCCCCCCCCCCCCCC(Br)C(=O)O` (stereo not given), the AC50 is 50.4 µM (active) in assay [1]; 161 µM (active) in [2]; 7.74 µM (active) in assay [4]; 11.4 µM (active) in [7]; 26.7 µM (active) in [10]. Further, the call in assay [3], in assay [8] and in [20] was inactive.

Source of the values: PubChem BioAssay (EPA / NIEHS).
